# From the supplement of paper PMC6555819
# Assays:
# Test in all cases: PBM binding z-score (relative to random genomic background probes); higher = stronger binding; sequences stand for … in GC…GCGATTGACAGCGTAGAATGAAGG
# [1] = test system: PPARg:RXRa DBDmut IVT, anti-RXR (DBD mutation: RXRa K156A/R161A, NR concentration 270 nM, RXRa partner concentration 90 nM)
# Outline: (§1)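 Random background probes are the reference for binding z-scores. These scores derive from regression-normalized fluorescence on custom Agilent 4×180K protein-binding microarrays incubated 1 h with ligand-free nuclear receptor dimers. Binding was detected with antibodies against each partner (one per run).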
# [2] = test system: PPARg:RXRa IVT, anti-PPARg (NR concentration 270 nM, RXRa partner concentration 90 nM)
# Outline: as §1
# [3] = test system: PPARg DBDmut:RXRa IVT, anti-PPARg (DBD mutation: PPARg1 K132A/R137A, NR concentration 270 nM, RXRa partner concentration 90 nM)
# Outline: as §1
# [4] = test system: PPARg DBDmut IVT, anti-PPARg (DBD mutation: PPARg1 K132A/R137A, NR concentration 270 nM)
# Outline: as §1
# [5] = test system: PPARg homodimer (NR concentration 180 nM)
# Outline: as §1
# [6] = test system: PXR:RXRa (NR concentration 270 nM, RXRa partner concentration 90 nM)
# Outline: as §1
# [7] = test system: PXR homodimer (NR concentration 270 nM)
# Outline: as §1
# [8] = test system: RARa:RXR (NR concentration 270 nM, RXRa partner concentration 90 nM)
# Outline: as §1
# [9] = test system: RARa homodimer (NR concentration 270 nM)
# Outline: as §1
# [10] = test system: RARb:RXRa (NR concentration 270 nM, RXRa partner concentration 90 nM)
# Outline: as §1
# [11] = test system: RARb homodimer (NR concentration 270 nM)
# Outline: as §1
# [12] = test system: RARg:RXRa (NR concentration 270 nM, RXRa partner concentration 90 nM)
# Outline: as §1
# [13] = test system: RARg homodimer (NR concentration 270 nM)
# Outline: as §1
# [14] = test system: RXRa DBDmut IVT, anti-RXR (DBD mutation: RXRa K156A/R161A, NR concentration 90 nM)
# Outline: as §1
# [15] = test system: RXRa homodimer (NR concentration 180 nM)
# Outline: as §1
# [16] = test system: THRa:RXRa (NR concentration 90 nM, RXRa partner concentration 90 nM)
# Outline: as §1
# [17] = test system: THRa homodimer (NR concentration 90 nM)
# Outline: as §1
# [18] = test system: VDR homodimer (NR concentration 270 nM)
# Outline: as §1
Sequence,PBM binding z-score [1],PBM binding z-score [2],PBM binding z-score [3],PBM binding z-score [4],PBM binding z-score [5],PBM binding z-score [6],PBM binding z-score [7],PBM binding z-score [8],PBM binding z-score [9],PBM binding z-score [10],PBM binding z-score [11],PBM binding z-score [12],PBM binding z-score [13],PBM binding z-score [14],PBM binding z-score [15],PBM binding z-score [16],PBM binding z-score [17],PBM binding z-score [18]
ACGAGTTGGTCAGCTGAGGTCACACACAATTCGG,0.74,1.98,-0.0405,0.48,2.66,5.43,2.1,4.82,0.588,3.59,4.17,4.17,4.27,1.82,4,4.77,4.97,4.4
CAAACTAGGTCAAGAGGTCGAAGTCCGCTTCCCG,8.31,7.97,1.18,0.351,3.87,3.56,0.441,4.93,1.54,4.44,4.4,6.21,5.88,1.72,5.59,3.34,1.01,2.2
GTACCAAGGTGAATAGGTAGTTGATGAGTAGGCG,1.51,1.76,0.536,0.507,0.398,-0.196,-0.0218,0.256,0.745,1.1,0.555,0.67,0.626,-0.423,0.629,1.14,0.657,0.0253
GCTAGTAGGCCATTTGGGTCACTCAATGACGGGC,5.94,5.02,-0.157,-0.997,0.311,0.202,-0.242,0.598,-0.704,1.47,2.03,0.972,1.33,0.0324,0.766,1.75,0.382,0.26
CCTCGGAGGACAACAGGAGGTCAGTGCTGCCAGA,-0.0147,0.469,-1.04,-1.78,0.702,1.78,0.131,2.05,0.116,2.92,3.56,3.16,3.22,0.309,1.28,2.64,0.965,1.21
AGTCAAAGATCACTAGGTAACGTAAGATTCAGCT,1.14,2.97,0.137,0.156,0.697,-0.103,0.0772,0.125,0.459,0.233,-0.307,0.422,0.489,-0.0538,0.356,0.378,-0.116,-0.051
TCACCAAGGTGAAGGTCGTTGATCCCTCTGTAGA,2.46,2.65,0.477,0.105,-0.15,1.61,0.00737,1.94,-1.46,2.27,1.71,1.55,1.08,0.927,2.01,2.27,0.819,0.342
GGAGCGAGGGCATTCGAGTTGATAGCATGGCGAT,0.18,0.079,-0.936,-1.62,-0.569,3.55,0.905,1.1,-0.544,1.75,0.497,0.849,1.26,2.53,0.554,3.15,-0.906,3.06
CCGACTGGGGCAGAAAGGTTACAATACCATCCGG,1.65,1.7,-0.655,-0.38,0.958,1.14,-0.0674,1.67,0.24,1.73,1.83,1.59,1.25,-0.65,1.75,0.907,-0.555,0.0532
CGTGCTAGGTCATGGTCAGCTAATCTACAGTATG,4.45,4.25,0.168,-0.51,1.36,1.5,-0.399,2.51,-0.32,3.94,3.2,3.97,4.74,1.87,2.75,3.12,1.2,0.319
GGAACGAGGGCGAGTTGATAGCAGAGTTTGATGG,0.699,-0.0712,-0.327,0.298,0.0249,0.0143,-0.021,0.0866,-0.148,0.356,-0.0873,-0.0842,0.176,1.73,0.0566,-0.305,-0.578,1.12
GTACCAAGGTGAATAGGTCGTCGATGAGTAGGCG,1.91,2.77,-0.404,-0.279,0.976,0.807,-0.119,1.9,0.0363,2.18,2.07,2.91,1.67,-0.36,2.1,2.11,0.363,-0.13
CGTCAAAGTTCCAGGTAACGTAACAGAAAGCAGC,0.434,0.748,-0.578,0.351,0.169,0.0635,-0.218,0.268,0.632,0.351,-0.0356,0.18,0.454,0.141,0.0249,0.992,0.691,0.0156
ATAAGTAGGTTACATCCGGGTCATTCAGGCTATG,7.68,7.66,4.25,3.55,2.34,3.51,2.42,3.58,1.79,2.26,2.83,3.41,2.17,1.37,3.12,3.72,2.7,3.19
CCTACTGGGCCATCAGGTCATTGTTATCAACGTT,4.42,5.23,1.61,0.711,1.35,1.63,0.409,2.03,0.317,2.07,2.4,1.8,1.75,0.592,0.877,3.26,3.28,1.99
ACTATTAGTTGACTTAGGGCAACAGATACGACGC,0.146,0.696,1.18,1.49,0.262,0.159,0.123,0.356,0.66,0.851,0.775,0.939,1.03,0.406,0.426,1.48,0.0505,0.162
CGAAATAGGTCATCCAGGACAGTGAATACATTGA,7.78,7.89,2.68,2.13,2.1,3.15,1.18,3.92,1.27,4.59,3.71,5.08,4.84,2.26,4.96,3.96,1.19,1.92
CCGAGTAGGTTCTGGGGCATTCAGGCAACGGTGA,1.08,1.69,-1.23,-1.34,0.223,-0.868,-0.237,-0.69,-0.226,0.00361,0.469,-0.508,-0.495,-0.0942,-0.58,0.118,0.0185,0.0206
CGTACTGGGCCAAAAAGGTCATTGATGCCGATAA,4.13,3.76,-0.0861,-0.32,3.08,4.6,3.5,4.94,1.6,3.87,4.63,4.76,4.11,1.07,4.86,3.15,0.617,2.61
TCATATAGGTAAAACGTGAAAGTCGGTGTGGTAA,6.04,2.88,0.79,1.01,1.25,0.221,0.241,0.571,1.24,0.406,-0.166,0.237,-0.0627,1.62,0.564,0.025,-0.0697,0.126
AGAACGAGGGCAATGCGTTGATAGCACGGGTGGC,2.94,2.57,1.12,0.0782,-0.251,0.219,0.111,0.271,-0.114,2.21,0.934,1.05,1.65,1.2,0.834,0.775,-0.0819,1.17
TCTTGTAGATCAGCAGGTTAGGAAAGCTGGCCAA,1.65,0.124,-0.587,-0.926,0.0866,-0.035,-0.454,0.152,0.51,0.179,0.063,-0.177,-0.406,0.591,0.165,0.0538,-0.496,-0.206
GCTCACGGGTCAAAGGTTATAGCATGAATAGAAT,2.57,4.03,0.462,0.56,2.09,6.14,0.22,8.47,0.284,4.46,3.32,6.64,4.64,2.36,9.1,3.78,-0.0294,1.19
CAAACTAGGTCACAGAGGTCAAAGTCCGTGCGTA,8.82,9.1,2.19,1.15,5.68,6.96,11.2,7.51,3.31,5.25,5.8,7.58,7.69,3.5,8.16,4.79,3.15,7.24
TCTCGGGGGACACGAAAGGTCAGAGCTCGACATC,3.01,4.33,6.64,6.38,5.71,5.07,1.76,5.57,2.64,4.48,4.59,6.13,6.61,2.14,4.9,4.19,2.07,1.57
CCTATTAGTTGACCATAAGGGTAACCGAAGCTCG,0.609,0.727,0.109,1.15,1.86,0.536,1.04,0.834,2.48,1.06,1.5,1.01,0.877,0.493,0.639,1.3,1.19,1.2
ACTAGCTGGCCAAGTTTGGGTCACTCAAACAAAG,-0.306,0.303,-0.848,-0.239,-0.138,0.38,-0.487,0.811,-1.29,1.08,1.35,0.786,0.564,-0.366,0.323,1.82,0.793,-0.123
TTACCCAGGTGAAAGGTCGTTGATGCACGCCTTG,3.16,5.28,1.04,0.584,2.1,3.69,0.742,4.9,-0.211,2.46,2.56,3.48,1.53,0.677,4.51,3.2,1.26,1.66
TCTTGTAGATCAGCAGGTTAAGTAAGCTGGCCAA,1.65,0.766,-0.114,-0.0421,0.0118,0.266,-0.355,0.553,-0.134,0.298,0.124,-0.106,-0.396,0.597,0.384,0.37,-0.0624,-0.499
